Experiment in all cases: NCI-60 one-dose screen, 48 h (100 = growth as untreated, 0 = no growth, -100 = all killed)
Holding throughout (details): 10 µM unless noted

Test [1] relates to HT29 colon.
Test [2] has as its system SNB-75 CNS.
Test [3] concerns SNB-19 CNS.
Test [4] relates to U251 CNS.
Test [5] deals with SK-MEL-5 melanoma.
Test [6] relates to UACC-62 melanoma.
The subject of test [7] is LOX IMVI melanoma.
Test [8] relates to SK-MEL-28 melanoma.
The subject of test [9] is SK-MEL-2 melanoma.

Compounds without any hit were thinned out: in the full panel of roughly 83,000, 20% have a hit.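 Treatment: one concentration, 48 hours, 96-well format. Scoring: percent growth, with anything below 10 considered active.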 Unmarked numbers belong to inactive results. Active and inactive are the calls of the source.

Regarding `CC(=O)Oc1c(C)c(OC(C)=O)c2c(c1C(C)=O)OC1CC(=O)C(C(C)=O)=C(O)C21C` (configuration not stated), the growth was 100% in test [1]; 94.7% in [2]; 95.4% in test [3]; 91.6% in [4]; 95.4% in test [5]; 95.9% in test [6]. In addition, the growth was 86.7% in test [7], 119% in test [8] and 107% in test [9].
On to `O=C(Nc1cccc2ccccc12)c1cc2c(cc1Br)OCO2`, for which the growth is 101% in [1]; 57.4% in test [2]; 86.7% in [3]; 103% in test [4]; 99.2% in [5]; 91% in [7]. In addition, the results for the growth in test [8] and in [9] were 119% and 130%, respectively.
As for `O=C1/C(=C/c2ccc3cccc(Cl)c3n2)SC(=S)N1CCc1ccc(O)cc1`, the growth in [1] is 107%; in test [2] it was 50.7%; in test [3] it was 97.5%; in [4], 94%; in [5], 95.8%; in test [6] it was 68.4%. Moreover, the growth in [7] was 80.7%; in [8], 108%; in test [9], 101%.
`COc1cc(C(=O)/C=C/c2cccnc2Nc2ccccc2)cc(OC)c1OC`: the growth in test [1] was -70.2% (active); in test [2], -16% (active); in test [3], -72.5% (active); in test [4], -94.8% (active); in [5], -99.4% (active); in test [6], -84.2% (active). Also, the growth was -49.9% (active) in test [7], -97.5% (active) in test [8] and -56.5% (active) in test [9].
For `COc1cc(/C=C/C(=O)c2ccc(F)cc2)ccc1OCCCCCOc1cc2c(cc1OC)C(=O)N1CCCC1C=N2` (configuration not stated), the growth in test [1] is -18.8% (active); in [2], -57.5% (active); in [3], 2.88% (active); in test [4] it was -77.5% (active); in test [5], -78.1% (active); in [6], -92.4% (active). The growth is -94% (active) in test [7], -48% (active) in test [8] and -18% (active) in [9].
With `COc1cccc(-c2nnc(N)o2)c1`, the growth in [1] was 100%; in test [2] it was 106%; in test [3], 102%; in test [4], 97.8%; in [5] it was 99.3%; in test [6], 99.5%. Moreover, the growth is 94.7% in test [7], 104% in test [8] and 107% in test [9].
For `CCC(C)CC(C)C(=O)c1c(O)ccn(OC)c1=O` (configuration not stated), the growth in test [1] is 124%; in test [2], 88%; in test [3], 78%; in test [4], 60.6%; in [5] it was 84%; in test [6], 92.3%. Further, the growth in test [7] is 32.4%; in test [8], 77.6%; in test [9], 102%.
On to `Cc1nc2c(O)cccc2cc1CO`, for which the growth is 99.8% in test [1]; 78.2% in test [2]; 104% in test [3]; 109% in test [4]; 98.5% in test [5]; 106% in test [7]. Besides, the growth in test [8] is 139%; in [9], 122%.
As to `COc1cc2c(c(OC)c1OC)CCc1cnoc1-2`, the growth in test [1] was 99.4%; in [2], 71.7%; in [3], 97%; in test [4] it was 98.7%; in [5], 100%; in test [6], 98.9%. In addition, the growth in test [7] is 92.1%; in [8] it was 123%; in [9] it was 119%.
Consider `O=C(Nc1cccc([N+](=O)[O-])c1)c1cccc(C(=O)Nc2cccc([N+](=O)[O-])c2)c1`, for which the growth was 88.5% in test [1]; -40.4% (active) in test [2]; 60.3% in test [3]; 31.8% in test [4]; 94% in [5]; 75.1% in test [6]. Also, the growth is 67.6% in [7], 77.2% in [8] and 63.7% in test [9].
As to `Cc1ccc([N+](=O)[O-])cc1NC(=O)Nc1cccc(F)c1`, the growth in test [1] was 79.8%; in test [2], 90.2%; in test [3] it was 64.1%; in test [4], 64.3%; in test [5], 60.5%; in test [6], 71.8%. Also, the figures for the growth in test [7], in [8] and in test [9] were 82.4%, 108% and 86%, respectively.
As for `Cc1c(C)c(N2C(=O)C=CC2=O)c(C)c(C)c1N1C(=O)C=CC1=O`, the growth in [1] is 110%; in test [2], 101%; in test [3], 97.3%; in [4], 112%; in [5], 109%; in test [6], 106%. Besides, the growth in test [8] was 81.6%; in test [9] it was 109%.
Turning to `Cc1ccc(C(C)C)cc1NC(=O)Nc1ccc([N+](=O)[O-])cc1`, the growth in [1] was 12.4%; in test [2] it was 40.9%; in test [3], 20.1%; in [4], 15.4%; in test [5] it was 16.7%; in test [6] it was 11.7%. In addition, the values for the growth in test [7], in [8] and in test [9] were 5.39% (active), 22.4% and -2.75% (active), respectively.
For the compound `O=C(N1CCC(CN=c2cc3n(-c4ccc(Cl)cc4)c4ccccc4nc-3cc2Nc2ccc(Cl)cc2)CC1)N1CC1`, the growth in test [1] is -97.9% (active); in test [2], -60.6% (active); in [3] it was -67.7% (active); in test [4], -62.5% (active); in [5] it was -97.6% (active); in test [6], -77.5% (active). The growth is -67.5% (active) in test [7], -90.8% (active) in test [8] and -80.8% (active) in [9].
With `N#CCNc1ccccc1N`, the growth in [1] is 86.4%; in test [2] it was 77.8%; in test [3], 117%; in [4], 97.2%; in test [5], 96%; in [6], 95.3%. Moreover, the growth was 95.1% in [7], 110% in [8] and 107% in [9].
